Biological target: VTCN1, Q7Z7D3
Sequence (Q7Z7D3 whole entry): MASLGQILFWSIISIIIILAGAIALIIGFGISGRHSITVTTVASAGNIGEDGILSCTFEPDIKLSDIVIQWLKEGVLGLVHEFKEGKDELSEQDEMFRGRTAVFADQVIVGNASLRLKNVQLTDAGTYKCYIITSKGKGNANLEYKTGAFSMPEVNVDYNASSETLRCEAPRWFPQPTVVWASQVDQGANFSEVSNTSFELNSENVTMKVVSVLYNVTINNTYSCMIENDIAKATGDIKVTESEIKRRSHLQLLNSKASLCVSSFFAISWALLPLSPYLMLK

B1: design_606_b60ff77f-1541-4e5f-8260-46d5e5f6b85e_898_dldesign_0_cycle1_af2pred (protein)
chain: MNITEKVAAAAQAALAALADPATAVAALSAARFTALDLVSEDIEAGEVAIEIFEKGDAGSRRVARIIRSHVEALKRN
binding in a display sort: not found (inactive)

B2: design_606_b60ff77f-1541-4e5f-8260-46d5e5f6b85e_1401_dldesign_0_cycle1_af2pred (protein)
chain: GAKAIAAKAAAYGYEIAAEIYRLDKEVGEKVRKYVVEKAKEAAASDEETAKKIGEEVKKEAEKALEEVKKK
binding in a display sort: not found (inactive)

B3: design_606_b60ff77f-1541-4e5f-8260-46d5e5f6b85e_200_dldesign_0_cycle1_af2pred (protein)
chain: EEEKLIADSAKEVDAAADKAMDAMAKNKEAAKAAKAELEALAAKFKELAEKGSPEVAKKMNLAAKTMKRFAELLKKAAS
binding in a display sort: not found (inactive)

B4: design_606_b60ff77f-1541-4e5f-8260-46d5e5f6b85e_1298_dldesign_0_cycle1_af2pred (protein)
chain: KEEEEKQIKELKEKVEKLKKEAEEAKTAEEALKVFKEARKVGKEARKLAEKASPELAKKAKEVAKEAAKVAELAAEKYAEKKSEEIRK
binding in a display sort: not found (inactive)

B5: design_606_b60ff77f-1541-4e5f-8260-46d5e5f6b85e_1400_dldesign_0_cycle1_af2pred (protein)
chain: MAEAAQKAWENIAEAEYYAKKLKENPELKEEAKKIEEKIKKAKELLKKAQKTGDGELAKEAEKLAKEAAKEAKELVEK
binding in a display sort: not found (inactive)

B6: design_606_b60ff77f-1541-4e5f-8260-46d5e5f6b85e_1075_dldesign_0_cycle1_af2pred (protein)
chain: AEEKEKKAKEAAEKAEKFIEKAKKAIKEGDLFSAQAYVEAAKHAAEVAKKYDPEVGEKLLKKVEEVEKEI
binding in a display sort: not found (inactive)

B7: design_606_b60ff77f-1541-4e5f-8260-46d5e5f6b85e_490_dldesign_0_cycle1_af2pred (protein)
chain: MEAAKEAAKKVLELADLSAEASAEDFPEVEKKAEEALKFAEEVAKEDPEAGEKAKRTVKRILEDTRKAVEK
binding in a display sort: not found (inactive)

B8: design_606_b60ff77f-1541-4e5f-8260-46d5e5f6b85e_1085_dldesign_0_cycle1_af2pred (protein)
chain: ATAKEAAEYAEKAREYMVELEYERIKAKREGDEETAKRLEKAIEEVREKLKKAREAMKAGDKEKALEYSKEALEIAKKAVEELKA
binding in a display sort: not found (inactive)

B9: design_606_b60ff77f-1541-4e5f-8260-46d5e5f6b85e_724_dldesign_0_cycle1_af2pred (protein)
chain: AAAQKAAEAAATLYENSNEAIWLAKKEGAKGAVEGKKLLEKGVAAAEAAAKEASPEDAAKLKKLAESRKERTEKAIKKALA
binding in a display sort: not found (inactive)

B10: design_606_b60ff77f-1541-4e5f-8260-46d5e5f6b85e_905_dldesign_0_cycle1_af2pred (protein)
chain: DNEEKKKELKEEAEKYKEELLKEKDEALKAGDFESAIFISKKAVKIKKLEEEGKKGNKEEVEKKKEEIKKEAKEALEFYKKNKE
binding in a display sort: not found (inactive)

B11: design_606_b60ff77f-1541-4e5f-8260-46d5e5f6b85e_64_dldesign_0_cycle1_af2pred (protein)
chain: GSSEEAERDSRLVSEMVRAARAGAEAAARLPPAEAARYRAELAALVAAMYDALGAGSPAAEEYVARVRALAAEIAARAAAA
binding in a display sort: not found (inactive)

B12: design_606_b60ff77f-1541-4e5f-8260-46d5e5f6b85e_411_dldesign_0_cycle1_af2pred (protein)
chain: MEEELEKEKKEAEKFLEETKKIAEEAVKRAESGEDIAGAAHELYELKSEAEYLAKTSSPEAAKLYKEAAKIAKEALEEVRKRGKERKA
binding in a display sort: not found (inactive)

B13: design_606_b60ff77f-1541-4e5f-8260-46d5e5f6b85e_733_dldesign_0_cycle1_af2pred (protein)
chain: DAATQKKASEAAAEAHEAAAEFTNKLKDKELKDKIKEIVREAIEKGKAATPEEALKIFTEAKKKIEDAAKKYA
binding in a display sort: not found (inactive)

B14: design_606_b60ff77f-1541-4e5f-8260-46d5e5f6b85e_976_dldesign_0_cycle1_af2pred (protein)
chain: SSEEIEEKNRKVSEVVHHAIKAIKAYADPALRDAYLAKAKAILPDAADALAAQVDAAKTGSTADAILNVADIAWDALT
binding in a display sort: not found (inactive)

B15: design_606_b60ff77f-1541-4e5f-8260-46d5e5f6b85e_1318_dldesign_0_cycle1_af2pred (protein)
chain: DVAAALAAAKAAAAAKMAEVKKYGAETAEAVKDAIDMGNIYGAGSLAEVMVGPEAGKIAKAAAEAAAKARELAAKA
binding in a display sort: not found (inactive)

B16: design_606_b60ff77f-1541-4e5f-8260-46d5e5f6b85e_762_dldesign_0_cycle1_af2pred (protein)
chain: SEEEKKIKELAKEMEEVGKEAAEAGKKNPEEGKKLRDIMIKLANEAVALAEKLGLEEEAKKIKEKAAELSAKAYEAIAENLA
binding in a display sort: not found (inactive)

B17: design_606_b60ff77f-1541-4e5f-8260-46d5e5f6b85e_1160_dldesign_0_cycle1_af2pred (protein)
chain: AEAARRAALVAKVDAAFDDAGKTISEAKEKTPEEAKALVDAAIAKANAEAKAHPEAAKGFNAVADTAKSMGERIIAEKLA
binding in a display sort: not found (inactive)

B18: design_606_b60ff77f-1541-4e5f-8260-46d5e5f6b85e_1326_dldesign_0_cycle1_af2pred (protein)
chain: AEAEKKAEEAAKEAEKIYKEMLKAVETKSKEEAAKFAKEAAEKLKKLAKKIYEATGKVPLEVLLALAEARVIAKK
binding in a display sort: not found (inactive)

B19: design_606_b60ff77f-1541-4e5f-8260-46d5e5f6b85e_148_dldesign_0_cycle1_af2pred (protein)
chain: NPKIEGEAALTRAEGAYESAKALPPEKAAEAYRKAAEIAKKQAEEAEKAGEEAKPYAEKIRKIAKEAEKKAKELEKA
binding in a display sort: not found (inactive)

B20: design_606_b60ff77f-1541-4e5f-8260-46d5e5f6b85e_1497_dldesign_0_cycle1_af2pred (protein)
chain: MEEESKKYIETATALLEEAKKALEEDKEKGLKLLEEASALAYEKAAEARQLGDKETAEKLREIAKEAREAAKKAR
binding in a display sort: not found (inactive)

B21: design_606_b60ff77f-1541-4e5f-8260-46d5e5f6b85e_1331_dldesign_0_cycle1_af2pred (protein)
chain: SELEKGREVIKKAAEKAKKAAKEAAEKKGDPKKGEEKIKEIKELEEEGAKAEDPKVKSEKAAKIRQIKAEAEFELKK
binding in a display sort: not found (inactive)

B22: design_606_b60ff77f-1541-4e5f-8260-46d5e5f6b85e_364_dldesign_0_cycle1_af2pred (protein)
chain: AEARDKAILEKAKKETEELAKKAEELAKKGAKKEEIEKVIKEIRKVGKEYAAKASPEVAPEILTIAGDAVAEAKGAYQEAKIK
binding in a display sort: not found (inactive)

B23: design_606_b60ff77f-1541-4e5f-8260-46d5e5f6b85e_1207_dldesign_0_cycle1_af2pred (protein)
chain: DEEKLKEAAEYLQEAAEYLAELKYLSKDPKNKELAEKAKKILKEAIEKGKKGTPEEALEIAKKAKEEIKKLAKKAKE
binding in a display sort: not found (inactive)

B24: design_606_b60ff77f-1541-4e5f-8260-46d5e5f6b85e_1592_dldesign_0_cycle1_af2pred (protein)
chain: AAAAAAAAERAAIQKELDEIRDKYLEELEKNPENAEEIIKKAKEAVEALAKKHAKFAEEILKGGNGYVSLIEATAKMLERRKKEE
binding in a display sort: not found (inactive)

B25: design_606_b60ff77f-1541-4e5f-8260-46d5e5f6b85e_888_dldesign_0_cycle1_af2pred (protein)
chain: EVEKLIKEVKEAGEKAAKADPDIADYIKNAVKTAEELMTKNAADLEKVKEIAEKAINTFKRIIENAEKAKELEAK
binding in a display sort: not found (inactive)

B26: design_605_6ebdab39-eaab-4492-afcb-164e20c3b25e_2479_dldesign_0_cycle1_af2pred (protein)
chain: MKEASEAAAKAYEYMAEALYYGKKASEEAAKEAEKAAKEVKELLKKAREAAKEGKYEEAKKLAEEAYKLAKETYEKLKKELEKKKA
binding in a display sort: not found (inactive)

B27: design_606_b60ff77f-1541-4e5f-8260-46d5e5f6b85e_1003_dldesign_0_cycle1_af2pred (protein)
chain: SMKEKEEKYKEAKEKLEKQREAVKEGEKLAKESPEMGLALMRAAVKRAEEVAKKLEKEDPEKGPEAKKMAEEVRKLAKEAEKKIKEEL
binding in a display sort: not found (inactive)

B28: design_606_b60ff77f-1541-4e5f-8260-46d5e5f6b85e_1000_dldesign_0_cycle1_af2pred (protein)
chain: MSEYEKNLARAEAYADQLLDSAKKTGAAKGPEAEVAATKEAKDAATKYANSLGEEVGKEIKAKMEKEVKAVADAAAKALAA
binding in a display sort: not found (inactive)

B29: design_606_b60ff77f-1541-4e5f-8260-46d5e5f6b85e_600_dldesign_0_cycle1_af2pred (protein)
chain: AAAAEAKGKKINELRIEANDYAYEHEINSSNPELSKAYKEEAEKKIKEAEKIDPEGGKRIKKSFESIEEHVKKNL
binding in a display sort: not found (inactive)

B30: design_606_b60ff77f-1541-4e5f-8260-46d5e5f6b85e_118_dldesign_0_cycle1_af2pred (protein)
chain: MLEEVKEKAKELKAAKGTPEEKLKLAREARELFRRAREELSARGATPEEAEAMHELRQAAAELEAEAKRELKE
binding in a display sort: not found (inactive)

B31: design_606_b60ff77f-1541-4e5f-8260-46d5e5f6b85e_1086_dldesign_0_cycle1_af2pred (protein)
chain: EKAEKLIKEIKKLAKEAKKSTPEEAKKLLEEAKKLAKEVAKLGPEAAKLAKKALSEAAAAYYENKAENEWKERKEKE
binding in a display sort: not found (inactive)

B32: design_606_b60ff77f-1541-4e5f-8260-46d5e5f6b85e_580_dldesign_0_cycle1_af2pred (protein)
chain: MTEEEKKEAEKKAEEIKKLGKELAKKVLNSKDAEKEVKKAKKELREKGKKLAEAGNPEAKKIISKAVSEAYQLLNEAEWKNLK
binding in a display sort: not found (inactive)

B33: design_606_b60ff77f-1541-4e5f-8260-46d5e5f6b85e_1599_dldesign_0_cycle1_af2pred (protein)
chain: MPVVKAVSEYTKFVVSKMREAAAAGASEEELVGAVEEGEKYGEELGKKIGEEALEAVKDLSEMFKESARAAARARKA
binding in a display sort: not found (inactive)

B34: design_606_b60ff77f-1541-4e5f-8260-46d5e5f6b85e_370_dldesign_0_cycle1_af2pred (protein)
chain: DLVKEASKLSGQAYEYKAAADVGVLNKEELKAGAEIAKKAAELAKKIAKETTPEEAKKYLKQAETMKKIAEYLEKKAQEL
binding in a display sort: not found (inactive)

B35: design_606_b60ff77f-1541-4e5f-8260-46d5e5f6b85e_842_dldesign_0_cycle1_af2pred (protein)
chain: MEEAKKKITELAEAAAAADPETAKKLLAEASRYLIDYISKNKLDSETISELVSYLKEKGKEALAQAKAKEAAA
binding in a display sort: not found (inactive)

B36: design_606_b60ff77f-1541-4e5f-8260-46d5e5f6b85e_637_dldesign_0_cycle1_af2pred (protein)
chain: MEEEEERRRVLEIAREDAEEALAKAKAAAEKGELDGVAIGLARGNASVLDEETGKKVREAADKVEAAAKAAQAAK
binding in a display sort: not found (inactive)

B37: design_606_b60ff77f-1541-4e5f-8260-46d5e5f6b85e_1596_dldesign_0_cycle1_af2pred (protein)
chain: SAAVKEKVAELTKKVNEARDNAFETGNWEEELAKIEKLAAEIAKVGNAEQAEAAEKGVNAMKSMAEALKEMEKK
binding in a display sort: not found (inactive)

B38: design_606_b60ff77f-1541-4e5f-8260-46d5e5f6b85e_1152_dldesign_0_cycle1_af2pred (protein)
chain: EEAEKYLKEIEKAKEEAEKLAEELKEEGDSKAAAKAATAAAVAESAALAAKANPEKAKEAAEKAKKALEKAKKYAKESREKKKA
binding in a display sort: not found (inactive)

Source: paper PMC13494018
